An excerpt weighted towards active compounds, which were near 0.9% of everything screened.
TDP1 block = qHTS Assay for Inhibitors of Tyrosyl-DNA Phosphodiesterase (TDP1) | recombinant TDP1, AlphaScreen DNA substrate cleavage | Tyrosyl-DNA phosphodiesterase 1 (Homo sapiens), Q9NUW8 | actives 0.28% (n = 350,000) | AID 485290, 2010 | Potency, µM (series often up to 130 µM), without a hit: top-dose activity change, negative = inhibition, actives largely listed as inhibitors; note: potency is the fitted concentration of half-maximal effect; % is set by controls: 0 for no effect and ±100 for the full control effect; nearly all actives have a fitted effect of over 40% in size
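AlphaScreen read-out: signal falls as enzyme removes the 3' tyrosine-FITC from a 5'-biotinylated DNA oligo (15 nM, 5 min, RT). Enzyme was E. coli-made recombinant Tdp1 at 1 nM, exposed to compound for 15 min beforehand; beads 10 ug/ml, 10 min.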
Lamin A splicing = qHTS Assay for Modulators of Lamin A Splicing; AID 1487, 2009; actives 0.01% (n = 200,000); HeLa LMNA splicing GFP/RFP minigene ratio, 48 h; Potency, µM (series often up to 46.1 µM), for inactives: top-dose ratio change, negative = inhibition, actives largely listed as inhibitors; active = well fitted inhibition curve with a large enough effect in the signal ratio, with a control signal flat, not every such curve was filed as active; inconclusive = small, poorly fitted or top-dose-only effect, or effect the other way, or a change in a side signal; the % refers to the signal ratio; note: potency is the fitted concentration of half-maximal effect; % is set by controls: 0 for no effect and ±100 for the full control effect
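Read-out is the ratio of GFP to DsRed2 object intensity, acquired by 488 nm laser-scanning cytometry on HeLa lamin A-EGFP minigene reporter cells. Compound incubation 48 hrs at 37 °C in Opti-MEM with 2% FBS; DMSO 0.5% final.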
GCN5L2 inh-1 = qHTS Assay for Inhibitors of GCN5L2; Potency, µM (doses to about 58.9 µM), for inactives: at the highest dose activity change, negative = inhibition, hits mostly inhibitors; GCN5L2 HAT assay, ThioGlo1 CoA-SH fluorescence; Histone acetyltransferase KAT2A (Homo sapiens), Q92830; actives 0.21% (n = 390,000); note: potency is the fitted concentration of half-maximal effect; % is set by controls: 0 for no effect and ±100 for the full control effect
Target sequence (Q92830 whole entry, looked up): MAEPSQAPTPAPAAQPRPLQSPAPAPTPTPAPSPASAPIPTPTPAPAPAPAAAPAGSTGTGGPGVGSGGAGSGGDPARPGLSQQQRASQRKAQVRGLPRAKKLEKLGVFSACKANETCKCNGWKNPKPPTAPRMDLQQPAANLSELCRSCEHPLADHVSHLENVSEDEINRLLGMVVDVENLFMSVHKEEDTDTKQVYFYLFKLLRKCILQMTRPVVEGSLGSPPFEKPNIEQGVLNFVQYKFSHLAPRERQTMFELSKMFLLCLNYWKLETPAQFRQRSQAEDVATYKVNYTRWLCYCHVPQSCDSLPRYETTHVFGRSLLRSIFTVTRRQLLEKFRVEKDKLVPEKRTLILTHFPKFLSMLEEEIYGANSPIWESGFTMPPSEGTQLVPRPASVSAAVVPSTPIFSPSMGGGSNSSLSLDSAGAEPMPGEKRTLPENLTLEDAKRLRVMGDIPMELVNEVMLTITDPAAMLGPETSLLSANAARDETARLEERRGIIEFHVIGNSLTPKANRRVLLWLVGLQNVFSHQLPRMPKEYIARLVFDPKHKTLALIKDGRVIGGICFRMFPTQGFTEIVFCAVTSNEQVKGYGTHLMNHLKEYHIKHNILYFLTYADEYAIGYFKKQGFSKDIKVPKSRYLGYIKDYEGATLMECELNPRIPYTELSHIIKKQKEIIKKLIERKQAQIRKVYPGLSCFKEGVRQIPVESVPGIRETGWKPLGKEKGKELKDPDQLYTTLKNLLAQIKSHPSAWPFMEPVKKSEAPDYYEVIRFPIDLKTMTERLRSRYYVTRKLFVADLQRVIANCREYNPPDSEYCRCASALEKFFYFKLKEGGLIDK
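GCN5L2 (20 nM) in 50mM HEPES pH 7.5, 0.1mM EDTA, 0.01% Tween-20 preincubated 15 min with compounds at room temperature. Reaction started with H3(1-25) 75uM, acetyl-CoA 70uM, ThioGlo1 50uM; CoA-thiol fluorescence (Ex340/Em540) read at 0 and 20 min.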
RECQ1 helicase = qHTS Assay for Inhibitors of RecQ-Like Dna Helicase 1 (RECQ1); ATP-dependent DNA helicase Q1 (Homo sapiens), P46063; RECQ1 DNA unwinding, red fluorescence kinetic read; Potency, µM (top dose mostly 57.3 µM), for inactives: at the top dose activity, negative = inhibition, hits mostly inhibitors; actives 0.54% (n = 240,000); AID 2549, 2010;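 note: potency is the fitted concentration of half-maximal effect; plate controls were vehicle for no effect and no enzyme for full effect; nearly all actives have a fitted effect of over 30% in size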
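50 nM RECQ1T1 preincubated 15 min with compound in Tris pH 8.0 buffer with MgCl2, DTT, Tween-20 and 2.5 ug/ml poly(dI-dC); started with 200 nM TAMRA/BHQ-2 forked duplex and 2 mM ATP. Unwinding read as fluorescence (525/598 nm), two reads 2 h apart.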
BLM inh = qHTS Assay for Inhibitors of Bloom's syndrome helicase (BLM) | RecQ-like DNA helicase BLM (Homo sapiens), P54132 | recombinant BLM DNA unwinding, fluorescence dequenching | Potency, µM (series often up to 56.1 µM), inactives show at the highest dose activity change, negative = inhibition, usual class: inhibitors | actives 0.2% (n = 350,000) | AID 2528, 2010;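 note: potency is the fitted concentration of half-maximal effect; plate controls were vehicle for no effect and no enzyme for full effect; nearly all actives have a fitted effect of over 35% in size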
APE1 inh = qHTS Assay for Inhibitors of the Human Apurinic/apyrimidinic Endonuclease 1 (APE1); AID 2517, 2012; DNA repair nuclease/redox regulator APEX1 (Homo sapiens), P27695; actives 0.35% (n = 350,000); Potency, µM (highest dose often 65.8 µM), for the others: at the top dose activity change, negative = inhibition, usual class: inhibitors; recombinant APE1, TAMRA/BHQ-2 abasic DNA cleavage fluorescence;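 note: potency is the fitted concentration of half-maximal effect; plate controls were vehicle for no effect and reference inhibitor for full effect; nearly all actives have a fitted effect of over 55% in size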
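Kinetic fluorescence read (525 ex/598 em nm, three reads 60 s apart) of AP-site incision; signal = third minus first read. Enzyme 0.75 nM, dual-labelled THF duplex 50 nM, compound preincubation 15 min RT.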
GCN5L2 inh-2 = qHTS Assay for Inhibitors of GCN5L2: Hit confirmation. shares compounds with GCN5L2 inh-1. GCN5L2 HAT, ThioGlo1 CoA fluorescence, 20 min. Potency, µM, actives largely listed as inhibitors. actives 70% (n = 140). AID 588347, 2011
Starred values were filed as active, the others as inactive; [ ] = dose if it differs, or a comment. Unless noted, calls come from the whole dose curve; as a rule, active = well fitted curve in the direction sought with a large enough effect; inconclusive = small, poorly fitted or top-dose-only effect, or another doubt; inactive = no such curve, though single readings can be large; an effect the other way counts as inactive or inconclusive.

For CN(C)Cc1c(O)ccc2c(=O)c(-c3ccc(Cl)cc3)coc12 the results were TDP1 block 4%, GCN5L2 inh-1 4%, BLM inh -6% and APE1 inh 8%.
Screening CCOC(=O)c1cnc2cc(C)nn2c1-c1ccccc1 returned TDP1 block -2%, Lamin A splicing 11%, GCN5L2 inh-1 40µM*, RECQ1 helicase -6%, BLM inh -3%, APE1 inh -1% and GCN5L2 inh-2 14*.
For O=C(/C=C/c1ccccc1)Nc1cccc(S(=O)(=O)Nc2ccccc2F)c1 the results were TDP1 block 8%, Lamin A splicing inconclusive, GCN5L2 inh-1 inconclusive, RECQ1 helicase -3%, BLM inh -5%, APE1 inh -3% and GCN5L2 inh-2 inconclusive.
Screening Cc1ccc(S(=O)(=O)N2[C@@H](c3ccc(C(C)(C)C)cc3)C(C(=O)O)=CC[C@H]2c2ccc(C(C)C)cc2)cc1 returned TDP1 block -19%, GCN5L2 inh-1 14µM*, APE1 inh -39% and GCN5L2 inh-2 13*.
`COc1ccc(S(=O)(=O)N2CCN(C(=O)c3cc4c(s3)CCC4)CC2)cc1` gave GCN5L2 inh-1 16µM*, APE1 inh 2.7µM* and GCN5L2 inh-2 18*.
For COc1ccc(F)c(Cn2cnc3c(cnn3C(C)(C)C)c2=O)c1Cl the results were APE1 inh -6%.
COc1ccc(C2=Nn3c(nnc3-c3ccc(OC)c(OC)c3)SC2)cc1 was read as TDP1 block 3%, RECQ1 helicase inactive, BLM inh 1% and APE1 inh -14%.
Screening Cc1ccc2c(c1C)NC(C(=O)O)C1CC=CC21 (configuration not stated) returned TDP1 block -12%, Lamin A splicing inconclusive, GCN5L2 inh-1 22µM*, RECQ1 helicase 5µM*, BLM inh 18µM*, APE1 inh inconclusive and GCN5L2 inh-2 14*.
For Cc1nc(SCC(=O)c2ccc(F)cc2)n[nH]1 the results were TDP1 block 10%, Lamin A splicing inconclusive, GCN5L2 inh-1 22µM*, RECQ1 helicase 15%, BLM inh -1%, APE1 inh 0% and GCN5L2 inh-2 inconclusive.
`CC(=O)N1c2ccccc2C2(O)N=C(C)SC12` (configuration not stated) gave TDP1 block -2%, Lamin A splicing -5%, GCN5L2 inh-1 7.9µM*, RECQ1 helicase 1%, BLM inh -3%, APE1 inh -2% and GCN5L2 inh-2 9.1*.
Screening COc1ccc(Cl)c(Cn2cnc3c(cnn3C(C)(C)C)c2=O)c1F returned APE1 inh -4%.
For Cc1cccc(C)c1Nc1nn2c(=O)c3cc4c(cc3nc2s1)OCO4 the results were TDP1 block 0%, GCN5L2 inh-1 -5% and BLM inh -13%.
For CCCCn1nc2cc(C(=O)NC3CCc4ccccc43)ccc2c1OCC (configuration not stated) the results were TDP1 block 3%, Lamin A splicing -11%, GCN5L2 inh-1 inconclusive, RECQ1 helicase 0%, BLM inh -10% and APE1 inh -2%.
Screening CCOc1cccc(C2C=C(c3ccc4c(c3)OCO4)NC(c3ccc(Cl)cc3)N2)c1O (configuration not stated) returned TDP1 block 2%.
`COC(=O)c1sccc1NC(=O)CC1C(=O)NCCN1C(=O)c1c(F)cccc1Cl` (configuration not stated) gave TDP1 block 0%, GCN5L2 inh-1 inconclusive, RECQ1 helicase inactive, BLM inh -1%, APE1 inh -2% and GCN5L2 inh-2 inconclusive.
Cc1ccc(S(=O)(=O)Oc2ccc(/C=C3/C(=N)N4C(=NC3=O)SN=C4S(C)(=O)=O)cc2)cc1 was read as TDP1 block 0%, GCN5L2 inh-1 inconclusive, BLM inh -7%, APE1 inh -22% and GCN5L2 inh-2 10*.
CCC(C)Sc1ccc(-c2nc3ccccn3c2NCc2ccccc2)cc1OC (configuration not stated) was read as TDP1 block 4%, GCN5L2 inh-1 22µM*, APE1 inh 11% and GCN5L2 inh-2 inconclusive.
`CCc1ccc(-n2cccc2/C=C2/C(=N)N3C(=NC2=O)SN=C3S(C)(=O)=O)cc1` gave TDP1 block 4%, Lamin A splicing 20%[9.22 µM], GCN5L2 inh-1 20µM*, RECQ1 helicase 35µM*, BLM inh inconclusive, APE1 inh inconclusive and GCN5L2 inh-2 inconclusive.
`O=C(COC(=O)c1ccccc1)Nc1ncc([N+](=O)[O-])s1` gave GCN5L2 inh-1 inconclusive, APE1 inh 3.4µM* and GCN5L2 inh-2 4.6*.
`CSCC[C@H](NC(=O)[C@H](Cc1ccccc1)NC(=O)[C@H](Cc1cnc[nH]1)NC(=O)CNC(=O)[C@@H](NC(=O)[C@H](C)NC(=O)[C@H](Cc1c[nH]c2ccccc12)NC(=O)[C@H](CCC(N)=O)NC(=O)[C@@H]1CCCN1C(=O)[C@@H](NC(=O)[C@@H]1CCC(=O)N1)C(C)C)C(C)C)C(N)=O` gave TDP1 block 3%, GCN5L2 inh-1 -7%, RECQ1 helicase -5%, BLM inh -1% and APE1 inh -4%.
Screening C=CC[N@@+]12CC[C@@]34c5ccccc5N5/C=C6/[C@H]7C[C@H]8[C@@]9(CC[N@@+]8(CC=C)C/C7=C/CO)c7ccccc7N(/C=C(/[C@@H](C[C@@H]31)/C(=C\CO)C2)[C@H]54)[C@@H]69 returned APE1 inh -1%[21 µM].
CCOC(=O)C(C)On1c(-c2ccccc2)nc2ccc([N+](=O)[O-])cc21 (configuration not stated) was read as TDP1 block 7%, Lamin A splicing -18%, GCN5L2 inh-1 -6%, RECQ1 helicase inactive, BLM inh -13% and APE1 inh 9%.
